# Vaccinia mCherry = inhibitors of vaccinia virus infection (mCherry reporter signal) | Vaccinia virus mCherry reporter infection, fluorescence | Potency, µM (top dose mostly 36.5 µM), for inactives: at the highest dose activity change, negative = inhibition, hits mostly inhibitors | 0.63% of 310,000 active | AID 720579; calls by dose curve; tested in A549 cells; also: potency is read from the fitted curve at half-maximal effect; nearly all actives have a fitted effect of over 35% in size
# VACV Venus inh = vaccinia inhibition (Venus reporter) | 0.46% of 330,000 active | Vaccinia virus Venus reporter expression, fluorescence | Potency, µM (highest dose often 36.5 µM), inactives show at the highest dose activity change, negative = inhibition, actives largely listed as inhibitors; calls by dose curve; tested in A549 cells; also: potency is read from the fitted curve at half-maximal effect; nearly all actives have a fitted effect of over 30% in size
# HCV inh = blocks hepatitis C virus; Potency, µM (series often up to 41.8 µM), without a hit: top-dose activity change, negative = inhibition, most hits filed as inhibitors; Huh7.5.1 HCVcc-Cre infection, luciferase reporter, 44 h; 3.4% of 340,000 active; active = well fitted inhibition curve with a large enough effect; inconclusive = small, poorly fitted or top-dose-only effect, or another doubt; inactive = no such curve, though single readings can be large or run the other way; also: potency is read from the fitted curve at half-maximal effect
#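 Compounds are dispensed onto cells plated 4 h earlier at 1,000 per well, with HCVcc-Cre virus (about 0.5 moi) added next. Following 44 h of culture, luminescent signal is measured for 15 sec after 15 min with substrate at room temperature.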
# LASV entry inh = inhibitors of Lassa virus binding or cell entry | Lassa virus pseudotype entry inhibition, cell reporter | Potency, µM (series often up to 37.9 µM), without a hit: at the top dose activity change, negative = inhibition, hits mostly inhibitors | 1.2% of 300,000 active | AID 540256; calls by dose curve; tested in HEK293 cells; also: potency is read from the fitted curve at half-maximal effect; nearly all actives have a fitted effect of over 50% in size
# HCMV antiviral = human cytomegalovirus inhibition. HFF cells, HCMV-luciferase reporter, 72 h; active compounds read low. activity change, negative = inhibition, % at 57.5 µM. 4.5% of 410,000 active; in the data active = activity change below about -60%; inconclusive = no clear call, values can overlap the other calls; inactive = above about -39%
#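 Screen run at 2 compound doses on HFFs infected with reporter HCMV, MOI 1 PFU/cell. Luciferase activity from cell lysates at 72 h post infection gave inhibition relative to buffer-only and Salinomycin wells.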
# Marburg entry inh = blocks Marburg virus binding to or entry into cells | 1.8% of 300,000 active | AID 540276 | Marburg virus pseudotyped entry inhibition, cell reporter | Potency, µM (doses to about 37.8 µM), for inactives: at the highest dose activity change, negative = inhibition, usual class: inhibitors; calls by dose curve; tested in HEK293 cells; also: potency is read from the fitted curve at half-maximal effect
# Numbers without * were called inactive; i = inactive; ? = inconclusive; / = no result given; [ ] = remark or other dose. Compounds with a hit are over-represented: about 7.8% of the library has one in this group of screens. % is scaled to controls: 0 for no effect and ±100 for the full control effect.
SMILES,Vaccinia mCherry,VACV Venus inh,HCV inh,LASV entry inh,HCMV antiviral,Marburg entry inh
COc1ccc(/C=C2/Sc3ccc(C(=O)NCCCN4CCOCC4)cc3NC2=O)cc1OC,i,-21%,7.9µM*,-9%,98,?
CCCc1cc(NCCCN2CCOCC2)n2c(nc3ccccc32)c1C#N,/,2%,?,-1%,-60*,-10%
O=S(=O)(Nc1cccc(C(F)(F)F)c1)c1ccc(-c2cnc(C3CC3)o2)cc1,?,-19%,/,?,-38,/
O=[N+]([O-])c1ccc2c(c1)C(=NO)c1cc(F)ccc1-2,i,-7%,?,-5%,-95*,-17%
COc1ccccc1N1CCN(C(=O)CSc2nnc3n2C(C)(C)Cc2ccccc2-3)CC1,-26%,?,6.3µM*,?,-92*,?
O=C1CC(c2ccccc2C(F)(F)F)c2c(c3ccccc3[nH]c2=O)O1 (centres undefined),-21%,-19%,/,11%[46.1 µM],-1,15%[46.1 µM]
CC(C)N(C(=O)[C@H]1C[C@H](CC(=O)NCCCN(C)C)C(=O)N2CCc3c([nH]c4ccc(Cl)cc34)[C@]12C)C(C)C,i,-5%,10µM*,/,-10,/
N#C/C(=C/c1ccc(Sc2nc3ccccc3[nH]2)o1)c1cccc(F)c1,/,/,?,1%,-103*,-20%
CCNc1nc2c(c(=O)[nH]c(=O)n2C)n1CC(O)COc1ccc(Cl)cc1Cl (centres undefined),-22%,-19%,/,?,?,/
Cc1cccn2c(=O)c3cc(C(=O)NCCN4CCOCC4)c(=N)n(Cc4ccc(F)cc4)c3nc12,-4%,-14%,?,5.6µM*,-100*,?
CSc1nc2sc3c(c2c(=O)[nH]1)CC[C@@H](C)C3,/,/,/,/,/,23%
C/C(=N\Nc1nc(C)cc(-c2ccccc2)n1)c1ccccc1,i,-14%,16µM*,?,?,?
COc1ccc(N2CC(C(=O)Nc3ccc(NC(C)=O)cc3)CC2=O)cc1 (centres undefined),-11%,-5%,/,2%[46.1 µM],-5,/
COc1ccc(C(C(=O)NC2CCCCC2)N(C(=O)CCl)c2ccc(Cl)cc2)cc1 (centres undefined),-10%,-26%,0.56µM*,?,-101*,?
O=C(COc1ccccc1[N+](=O)[O-])Nc1ccc2oc(=O)ccc2c1,/,/,12%,/,8,/
O=C(CSc1nc2c(oc3ccccc32)c(=O)n1-c1ccccc1)Nc1ccc(F)c(Cl)c1,-11%,-14%,/,/,12,-17%[46.1 µM]
Cc1nn(CC(=O)N2CCCCCC2)c(=O)c2cc3occc3n12,-7%,-5%,2%,0%[46.1 µM],-62*,-5%[46.1 µM]
Cc1ccc(Nc2cc(C)c3ccc(O)cc3n2)cc1C,/,/,10µM*,/,-33,/
Cc1cc(C)cc(-n2ncc3c2CCCC3NC(=O)c2cc(C)[nH]n2)c1 (centres undefined),-17%,5%,?,?,-35,3.5µM*
COc1ccc(S(=O)(=O)Nc2cccc(-c3ccc(N4CCCC4)nn3)c2)c(OC)c1,-28%,-28%,/,-6%[46.1 µM],-5,/
O=C(NCCc1ccccc1)c1ccc2c(c1)OCCO2,i,-8%,22%,0.35µM*,-79*,0.45µM*
C=CCN1C(c2ccc(Br)cc2)=CS/C1=C(\C#N)c1nnc(N2CCOCC2)n1-c1ccccc1,-3%,0%,-23%,?,-8,?
Cc1ccc(NC(=O)Nc2cccc(C)n2)cc1,-14%,-10%,-20%,-1%[46.1 µM],104,/
COCCCn1c(C(=O)Nc2ccc3c(c2)OCO3)cc2c(=O)n3cccc(C)c3nc21,?,5µM*,/,/,4,/
O=C(O)C1=C(O)CCCC1,/,/,/,/,/,2%
SMILES,Vaccinia mCherry,VACV Venus inh,HCV inh,LASV entry inh,HCMV antiviral,Marburg entry inh
Cc1ccc(-c2cc(-c3ccc(F)cc3)n[nH]2)c(O)c1,-29%,?,13µM*,-16%,106,?
CC(C)c1ccc(N2C(=O)CSC23C(=O)N(Cc2cccc(F)c2)c2ccccc23)cc1 (centres undefined),?,-29%,/,-2%[46.1 µM],?,/
CCOc1ccccc1N1C(=O)CN(Cc2ccc(OC)c(OC)c2)C1=S,/,/,13µM*,/,-14,/
C[C@]12CC[C@@H]3c4ccc(O)cc4C[C@@H](CCCCCCCCCS(=O)CCCC(F)(F)C(F)(F)F)[C@H]3[C@@H]1CC[C@@H]2O (some centres undefined),/,/,/,3.3µM*,/,?
COc1ccc(-c2cc(=O)c3c(O)cc(O)cc3o2)cc1,-28%,-18%,13µM*,/,14,/
CCOC(=O)c1ccccc1NC(=O)CN(c1ccccc1)S(=O)(=O)c1ccc(OCC)cc1,-7%,-1%,/,-14%[46.1 µM],?,2%[46.1 µM]
CCOc1ccc(Br)cc1S(=O)(=O)Nc1cccc(S(=O)(=O)NC2=NCCC2)c1,/,/,1%,/,-6,/
Cc1cccn2cc(COc3ccc(-c4ccccc4)cc3)nc12,?,-11%,?,?,-90*,?
NS(=O)(=O)c1ccc(NCc2ccccc2OCc2ccc(F)cc2)cc1,/,?,-16%,-29%,?,?
Cc1c(C(=O)N2CCCCC2CCN2CCCC2=O)oc2c(F)cccc12 (centres undefined),i,-16%,20%,2%,-63*,-1%
CCn1nnc2cc(C(=O)Nc3ccc(Cl)cc3C)ccc21,-11%,-8%,/,6%[46.1 µM],5,/
COc1ccc(CCNC(=O)CC(c2ccccc2)c2cc(C)ccc2O)cc1OC (centres undefined),/,/,10µM*,/,/,/
CCCc1ccc(OC(C)C(=O)Nc2sc3c(c2C(=O)OC)CCCCC3)cc1 (centres undefined),-9%[7.34 µM],-10%[7.34 µM],/,-17%[46.1 µM],-31,-3%[46.1 µM]
CC(=O)c1cccc(Nc2cc(C)nc3c(C)cccc23)c1,-14%[7.34 µM],-22%[7.34 µM],-17%,3%,12,?
Cc1ccc(C(=O)NNC(=O)CSc2nnc3c(n2)[nH]c2ccc(C)cc23)cc1,-5%,-13%,-6%,-24%,/,-13%
Cc1nc2nc(-c3ccc(Cl)cc3Cl)nn2c(C)c1CCC(=O)Nc1ccc(F)cc1,-12%,-10%,/,-6%[46.1 µM],-18,3%[46.1 µM]
COc1ccccc1CNC(=O)CN(C)c1nn2c(=O)cc(C)nc2s1,-3%,-5%,/,-11%[46.1 µM],0,-6%[46.1 µM]
